The list is not random: actives were taken first. Their share in the collection is about 5.3%.
Vaccinia mCherry: vaccinia inhibition (mCherry reporter) | Vaccinia virus mCherry reporter infection, fluorescence | Potency, µM (titrated, usually from 36.5 µM), hits mostly inhibitors | actives 0.63% (n = 310,000); calls by dose curve; tested in A549 cells; also: nearly all actives have a fitted effect of over 35% in size
VACV Venus inh: inhibitors of vaccinia virus (Venus reporter); actives 0.46% (n = 330,000); Vaccinia virus Venus reporter expression, fluorescence; Potency, µM (series often up to 36.5 µM), actives largely listed as inhibitors; calls by dose curve; tested in A549 cells; also: nearly all actives have a fitted effect of over 30% in size
Marburg entry inh: Marburg virus entry inhibition. Marburg virus pseudotyped entry inhibition, cell reporter. Potency, µM (titrated, usually from 37.8 µM), actives largely listed as inhibitors. actives 1.8% (n = 300,000). AID 540276; calls by dose curve; tested in HEK293 cells
Lassa entry inh: blocks Lassa virus binding to or entry into cells; Lassa virus pseudotype entry inhibition, cell reporter; Potency, µM (titrated, usually from 37.9 µM), usual class: inhibitors; actives 1.2% (n = 300,000); AID 540256; calls by dose curve; tested in HEK293 cells; also: nearly all actives have a fitted effect of over 50% in size
FMDV inh: foot and mouth disease virus antiviral activity | AID 1159524 | FMDV antiviral cell-based qHTS | Potency, µM (titrated, usually from 57.9 µM), most hits filed as inhibitors | actives 1.2% (n = 410,000); calls by dose curve; tested in HEK293T cells; also: read-out not given here; nearly all actives have a fitted effect of over 45% in size
HCV inhibitor: inhibitors of hepatitis C virus infection; Huh7.5.1 HCVcc-Cre infection, luciferase reporter, 44 h; Potency, µM (series often up to 41.8 µM), most hits filed as inhibitors; AID 651820; actives 3.4% (n = 340,000); active = well fitted inhibition curve with a large enough effect; inconclusive = small, poorly fitted or top-dose-only effect, or another doubt; inactive = no such curve, though single readings can be large or run the other way
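Compounds are dispensed onto cells plated 4 h earlier at 1,000 per well, with HCVcc-Cre virus (about 0.5 moi) added next. Following 44 h of culture, luminescent signal is measured for 15 sec after 15 min with substrate at room temperature.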
A number is an active result; i = inactive; ? = inconclusive; nt = no result given.

SMILES	Vaccinia mCherry	VACV Venus inh	Marburg entry inh	Lassa entry inh	FMDV inh	HCV inhibitor
COc1ccc(-c2sc3cc4c(cc3c2C#CC2(N)CCCCC2)OCO4)cc1	?	?	nt	nt	i	22µM
CC(C)C1=C2OC(N)=C(C#N)C(C#N)=C2[C@H](C)CC1	nt	nt	i	nt	nt	nt
COc1cc(O)cc2c1C(=O)O[C@@H](C)CCCC(=O)CCCCC2	nt	nt	nt	nt	i	i
CCN1/C(=C/C=C/c2oc3ccc(-c4ccccc4)cc3[n+]2CC)Oc2ccc(-c3ccccc3)cc21	i	nt	2.5µM	4.5µM	8.9µM	0.89µM
Cc1cc(C)n2nc(C)c(-c3ccc(Cl)cc3)c2n1	nt	nt	nt	nt	?	11µM
COc1ccc(NC(=O)CCc2nnc3n(C)c(=O)c4sccc4n23)cc1	i	i	i	i	i	nt
O=C(CNC(=O)C1CCCCC1)OCC(=O)c1ccc(-c2ccccc2)cc1	i	i	nt	nt	nt	nt
COc1cccc(C(=O)Nc2ccc(Oc3cccc(C(F)(F)F)c3)nc2)c1	i	?	8.9µM	?	i	7.1µM
Cc1ccc(S(=O)(=O)/N=C(/Nc2cccc(C(=O)O)c2)c2ccccc2)cc1	i	i	i	i	i	i
COC(=O)c1c(NC(=O)c2nc3nc(C)cc(C(F)F)n3n2)sc2c1CCC2	?	i	i	i	i	10µM
Cc1ccc(S(=O)(=O)c2cccc(S(=O)(=O)N3CCOCC3)c2)cc1S(=O)(=O)N1CCOCC1	i	i	i	i	i	i
O=C(Cn1cnc2c(oc3ccccc32)c1=O)Nc1ccc(F)cc1F	i	i	nt	i	i	nt
COc1ccc2nc(C)cc(N/N=C/c3cccc(OC)c3O)c2c1	1µM	?	?	?	i	?
CCOC(=O)c1c(NC(C)=O)c2c3c(sc2n1Cc1nc(-c2cccc(C)c2)oc1C)CCCC3	i	i	i	nt	i	nt
Cn1cnc([N+](=O)[O-])c1S(=O)(=O)Oc1ccccc1	i	i	?	?	25µM	?
Cc1ccc2nc(NC(=O)C3CCN(S(=O)(=O)c4cc([N+](=O)[O-])ccc4Cl)CC3)sc2c1	?	?	8.2µM	?	?	6.3µM
CN1CCN(CCOC2c3ccccc3CSc3ccc(Cl)cc32)CC1 (configuration not stated)	?	?	?	21µM	i	?
Cc1c(Cl)cccc1NC(=O)C1CCCN(c2nnc(-n3c(C)ccc3C)s2)C1 (configuration not stated)	i	i	i	i	i	nt
CCn1c(=O)n(CC)c2cc(N3CCCC3)c(NC(=O)c3cccc(C)c3)cc21	?	i	?	?	?	13µM
Nc1nc(NCc2ccc(F)cc2)c2[nH]cnc2n1	i	i	nt	nt	nt	nt
CCOC(=O)c1c(NC(=O)c2ccc(Br)cc2)sc2c1CCCC2	i	i	nt	i	i	nt
CCC(=O)c1ccc(OCc2ccccc2)c(OC)c1	i	i	?	?	i	?
CCn1cc(CN2CCC(C(=O)Nc3ccc(Oc4ccccc4F)cc3)CC2)c(C)n1	i	i	?	i	?	2.82µM
Cc1nc2cnc(N3CCN(C)CC3)nc2n(C)c1=O	nt	nt	nt	nt	i	nt
CC1CC(C)CN(C(=O)COC(=O)c2cc([N+](=O)[O-])ccc2N2CCOCC2)C1 (configuration not stated)	i	i	?	i	i	?
SMILES	Vaccinia mCherry	VACV Venus inh	Marburg entry inh	Lassa entry inh	FMDV inh	HCV inhibitor
COc1ccc(CCNCC(O)Cn2c3ccccc3c3ccccc32)cc1OC (configuration not stated)	nt	nt	nt	nt	i	11µM
O=C(OCc1ccccc1)c1ccc(NCc2cc(O)ccc2O)cc1	10µM	?	?	2.5µM	10µM	5µM
COc1cc(/C=N/NC(=O)Nc2cccc3nsnc23)cc(OC)c1OC	nt	i	i	i	?	?
Cc1ccc(Oc2coc3cc(OCC(=O)NC4CCCCC4)ccc3c2=O)cc1	i	i	i	i	?	nt
O=C(Nc1cc(C(=O)N2CCN(CCO)CC2)c2c(c1)ncn2C1CCCC1)c1ccccc1	i	i	nt	nt	i	nt
COc1ccccc1Nc1nc(-c2ccccc2O)nc2ccccc12	i	i	i	i	i	3.98µM
Cc1ccc2ccccc2n1	i	i	nt	nt	nt	nt
CCOc1cccc(CN(CC)CC2CCCN(CCc3cccc(OC)c3)C2)c1O (configuration not stated)	i	i	?	?	i	?
CC1C(=O)OC(c2ccc(Cl)cc2)C(C)(C)C1=O (configuration not stated)	i	i	?	i	i	i
C=C1C=C(C)n2ncc(C(=O)Nc3ccc(C)cn3)c2N1	i	i	nt	nt	nt	nt
CCCCC(=O)OCc1nc(N)nc(Nc2ccccc2C)n1	i	i	i	?	i	i
COC(=O)c1ccc(OCC2c3cc(OC)c(OC)cc3CCN2C(=O)Cc2ccc(OC)c(OC)c2)cc1 (configuration not stated)	i	i	nt	i	i	nt
O=C(C=Cc1cccc([N+](=O)[O-])c1)c1ccccc1	nt	nt	i	?	nt	nt
COc1cc(C(=O)OCC(=O)NC2CCCCC2)cc2c1OCCO2	nt	nt	nt	nt	i	i
CC(NC(=O)c1cccc(Nc2nc3ccccc3n3nnnc23)c1)c1ccccc1 (configuration not stated)	?	10µM	nt	?	?	nt
CC(=O)ON(C(C)=O)c1ccc(/C=C2\C=Cc3ccccc32)cc1	i	i	nt	nt	nt	nt
O=C(Cn1c2ccccc2c(=O)c2ccccc21)N/N=C/c1cc([N+](=O)[O-])ccc1N1CCCCCC1	i	i	?	i	i	2.5µM
Cc1ccc(C(=O)Nc2sc3c(c2C(=O)O)CCCC3)o1	nt	nt	nt	nt	i	?
CCNc1sc(C(=O)c2cccs2)c(N)c1C#N	nt	?	?	i	i	13µM
Cc1ccc(-c2nc3cc(Br)cnc3nc2-c2ccc(C)cc2)cc1	i	i	3.2µM	?	?	13µM
CC(C)n1ncc2c(C(=O)N3CCN(c4ccccc4)CC3)cc(-c3ccccc3)nc21	nt	nt	nt	nt	i	?
CCn1cc(C(=O)NCc2ccc(Cl)cc2)c(=O)c2cc(S(=O)(=O)N(C)C)ccc21	?	i	?	?	i	?
CCCOC(=O)c1ccc(-[n+]2c(-c3ccccc3)cc(-c3ccccc3)cc2-c2ccccc2)cc1	i	?	nt	nt	14.1µM	?
O=C(Nc1ccc(F)cc1)N1CCN(c2nc3ccccc3s2)CC1	nt	?	i	i	28.2µM	?
Cc1ccc(S(=O)(=O)N2CCCCC2)cc1NC(=O)c1ccc2ccccc2n1	i	i	?	?	i	i
C=C[C@]1(C)C=C2C(=O)[C@@]3(O)OC(=O)[C@@]4(CCCC(C)(C)[C@H]34)[C@@]2(O)CC1	8.91µM	10µM	nt	nt	2.82µM	nt

Source: PubChem BioAssay
